Test results published in PubChem BioAssay AID1159580 (chemical genetic matrix, 2015).
Several values for one entry are separate records, joined by “and”; a condition that tells them apart may be missing. Equal values may be shown once. Screen size: about 5,500 compounds; about 2,000 (36%) were called active. Another 18% or so got no clear call; they are omitted. Cut-off read from the data, not from the text of the source: active = normalized growth mostly below about 0.91 (no sharp cut-off); inconclusive = no clear call, values can overlap the other calls; inactive = mostly above about 0.92. The list shows a part of the results.

Assay: chemical genetic growth profiling, strain panel (AID 1159580);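 note: tested at 20 µM; growth read once vehicle control cultures reached saturation at 30 °C; 1 = growth at the plate median or of vehicle wells; lower values mean less growth of the strain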
Conditions: S. cerevisiae deletion strains, growth OD

Measured: normalized growth

COC1C(O)C(O)C(O)[C@@H](O)C1O (some centres undefined)
inactive: locus YAL013W, strain DEP1, stronger effect = lower value 1.01 | locus YAL021C, strain ccr4, stronger effect = lower value 0.967 | locus YAL026C, strain drs2, stronger effect = lower value 0.978 | locus YAL030W, strain snc1, stronger effect = lower value 0.976 | locus YBL061C, strain skt5, stronger effect = lower value 0.971 | locus YBR009C, strain hhf1, stronger effect = lower value 0.98 | locus YBR021W, strain FUR4, stronger effect = lower value 1.03 | locus YBR023C, strain chs3, stronger effect = lower value 0.966 | locus YBR171W, strain sec66, stronger effect = lower value 0.978 | locus YBR229C, strain ROT2, stronger effect = lower value 1.01 | locus YBR231C, strain swc5, stronger effect = lower value 0.978 | locus YBR279W, strain paf1, stronger effect = lower value 0.982 | locus YCL011C, strain gbp2, stronger effect = lower value 0.976 | locus YCL016C, strain dcc1, stronger effect = lower value 0.968 | locus YCL029C, strain bik1, stronger effect = lower value 1.02 | locus YCL061C, strain MRC1, stronger effect = lower value 0.97 | locus YCL069W, strain vba3, stronger effect = lower value 0.98 | locus YCR088W, strain abp1, stronger effect = lower value 0.976 | locus YDL005C, strain med2, stronger effect = lower value 0.949 | locus YDL035C, strain GPR1, stronger effect = lower value 1.02 | locus YDL074C, strain BRE1, stronger effect = lower value 1.06 | locus YDL101C, strain DUN1, stronger effect = lower value 1.01 | locus YDL134C, strain PPH21, stronger effect = lower value 1 | locus YDL185W, strain tfp1, stronger effect = lower value 1.01 | locus YDL192W, strain arf1, stronger effect = lower value 1.03 | locus YDR001C, strain nth1, stronger effect = lower value 0.964 | locus YDR069C, strain doa4, stronger effect = lower value 0.981 | locus YDR101C, strain arx1, stronger effect = lower value 1.04 | locus YDR137W, strain rgp1, stronger effect = lower value 0.98 | locus YDR150W, strain NUM1, stronger effect = lower value 1.01 | locus YDR159W, strain sac3, stronger effect = lower value 1.06 | locus YDR162C, strain NBP2, stronger effect = lower value 1.01 | locus YDR195W, strain ref2 1.01 | locus YDR297W, strain sur2, stronger effect = lower value 0.977 | locus YDR318W, strain mcm21, stronger effect = lower value 1.02 | locus YDR334W, strain swr1, stronger effect = lower value 0.966 | locus YDR335W, strain msn5, stronger effect = lower value 0.972 | locus YDR388W, stronger effect = lower value 1.02 | locus YDR392W, strain spt3, stronger effect = lower value 0.909 | locus YDR502C, strain sam2, stronger effect = lower value 1.05 | locus YEL003W, strain gim4, stronger effect = lower value 0.974 | locus YEL037C, strain rad23, stronger effect = lower value 0.968 | locus YEL061C, strain CIN8 (second series), stronger effect = lower value 0.971 | locus YEL061C, strain CIN8, stronger effect = lower value 1.01 | locus YER015W, strain faa2, stronger effect = lower value 0.984 | locus YER016W, strain bim1, stronger effect = lower value 0.977 | locus YER110C, stronger effect = lower value 1.02 | locus YER111C, strain swi4, stronger effect = lower value 0.961 | locus YER155C, strain BEM2 (second series), stronger effect = lower value 0.971 | locus YER155C, strain BEM2, stronger effect = lower value 1.01 | locus YER167W, strain BCK2, stronger effect = lower value 1.01 | locus YFR010W, strain ubp6, stronger effect = lower value 0.951 | locus YGL078C, strain dbp3, stronger effect = lower value 1.02 | locus YGL086W, strain mad1, stronger effect = lower value 1.05 | locus YGL167C, strain pmr1, stronger effect = lower value 0.977 | locus YGL173C, strain kem1, stronger effect = lower value 0.964 | locus YGL227W, strain vid30, stronger effect = lower value 0.973 | locus YGL240W, strain doc1, stronger effect = lower value 1 | locus YGL248W, strain PDE1, stronger effect = lower value 1.01 | locus YGL253W, strain hxk2, stronger effect = lower value 0.966 | locus YGR078C, strain PAC10, stronger effect = lower value 1 | locus YGR135W, strain pre9, stronger effect = lower value 1.01 | locus YGR252W, strain gcn5, stronger effect = lower value 0.972 | locus YHR013C, strain ard1, stronger effect = lower value 0.948 | locus YHR027C, strain rpn1, stronger effect = lower value 0.999 | locus YHR030C, strain SLT2, stronger effect = lower value 0.999 and 0.933 | locus YHR079C, strain IRE1 (second series), stronger effect = lower value 1.03 | locus YHR079C, strain IRE1, stronger effect = lower value 0.925 | locus YHR094C, strain hxt1, stronger effect = lower value 1.04 | locus YHR129C, strain ARP1, stronger effect = lower value 1.01 | locus YHR142W, strain chs7, stronger effect = lower value 0.928 | locus YHR200W, strain rpn10, stronger effect = lower value 1.03 | locus YIL066C, strain RNR3, stronger effect = lower value 1.01 | locus YIL073C, strain SPO22, stronger effect = lower value 1.09 | locus YIL125W, strain kgd1, stronger effect = lower value 1.01 | locus YIR030C, strain dcg1, stronger effect = lower value 1.02 | locus YJL092W, strain hpr5, stronger effect = lower value 0.975 | locus YJL095W, strain BCK1 (second series), stronger effect = lower value 0.975 | locus YJL095W, strain BCK1, stronger effect = lower value 1 | locus YJL115W, strain asf1, stronger effect = lower value 0.971 | locus YJL129C, strain trk1, stronger effect = lower value 0.938 | locus YJL134W, strain LCB3, stronger effect = lower value 0.999 | locus YJL154C, strain vps35, stronger effect = lower value 0.964 | locus YJL164C, strain tpk1, stronger effect = lower value 0.974 | locus YJL166W, strain qcr8, stronger effect = lower value 0.98 | locus YJL168C, strain set2, stronger effect = lower value 1.02 | locus YJL187C, strain SWE1 (second series), stronger effect = lower value 1.01 | locus YJL187C, strain SWE1, stronger effect = lower value 0.977 | locus YJR043C, strain POL32, stronger effect = lower value 0.989
